The record followed here is the supplement of paper PMC13380429.

For assay [1], the system named is Vero E6 infected with SARS-CoV-2. Description: morphology score (similarity to uninfected cells); higher = more like uninfected cells. To be noted: 24 h.
For assay [2] the test system is unchanged. The assay is described as follows: SARS-CoV-2 infection rate relative to infected DMSO; higher = more infection, active = 60 or less. To be noted: 24 h.

With `CCOC(=O)[C@@H](N)CCC(=O)N[C@@H](CSCc1ccccc1)C(=O)N[C@@H](C(=O)OCC)c1ccccc1` [ezatiostat] (10 µM), the morphology score in assay [1] turned out to be 0.202. For the same compound, the SARS-CoV-2 infection rate in assay [2] was 78.5% (inactive).
The matching figures for `C[C@@H](O[C@H]1OCCN(Cc2nn(P(=O)(O)O)c(=O)[nH]2)[C@H]1c1ccc(F)cc1)c1cc(C(F)(F)F)cc(C(F)(F)F)c1` [fosaprepitant-dimeglumine] (10 µM): 0.0215 and 112% (inactive).
The compound `O=S(=O)(O)c1cc(O)ccc1O` [etamsylate] (10 µM) displayed a morphology score in assay [1] of 0.0853. Moreover, the SARS-CoV-2 infection rate in assay [2] is 94.5% (inactive).
The matching figures for `CC(C)c1cc(CNc2nc(Nc3cc(C4CC4)[nH]n3)cc(N3CCN(C)CC3)n2)on1` (10 µM): -0.0949 and 112% (inactive).
The matching figures for `OC[C@@H](O)[C@@H](O[C@@H]1O[C@H](CO)[C@H](O)[C@H](O)[C@H]1O)[C@H](O)[C@@H](O)CO` (10 µM): -0.0894 and 111% (inactive).
For `CC(C)NCCCn1c(Sc2cc3c(cc2I)OCO3)nc2c(N)ncnc21` (0.833333 µM) the same measures were 0.255 and 96.5% (inactive).
The compound `OCc1ccc(O[C@@H]2O[C@H](CO)[C@@H](O)[C@H](O)[C@H]2O)cc1` [gastrodin] (10 µM) returned a morphology score in assay [1] of 0.19. Also, in assay [2], the SARS-CoV-2 infection rate was 106% (inactive).
For `C[C@@H](NC(=O)CCc1nc2ccccc2c(=O)[nH]1)c1ccccc1` (10 µM) the same measures were 0.239 and 95.5% (inactive).
`Cc1cccc(NC(=O)CN2CCC(c3ccccn3)CC2)c1` (10 µM) had a morphology score in assay [1] of -0.0959. Moreover, the SARS-CoV-2 infection rate in assay [2] is 108% (inactive).
`O=C(/C=C/c1cccc(S(=O)(=O)Nc2ccccc2)c1)NO` [belinostat] (10 µM) returned a morphology score in assay [1] of 0.0182. Further, the SARS-CoV-2 infection rate in assay [2] is 97.5% (inactive).
For `CN1C/C=C/CCOc2cccc(c2)-c2ccnc(n2)Nc2cccc(c2)C1` (10 µM) the same measures were -0.0856 and 104% (inactive).
The matching figures for `c1ccc(C[C@H](c2ccccc2)N2CCCCC2)cc1` (racemic) [1-(1,2-diphenylethyl)piperidine-(+/-)] (10 µM): 0.349 and 69% (inactive).
Compound `COc1cc2c(cc1OC)[C@H](C)NCC2` [Isoquinoline,-6,7-dimethoxy-1-methyl-1,2,3,4-tetrahydro,] (10 µM) came in with a morphology score in assay [1] of 0.0205. The SARS-CoV-2 infection rate in assay [2] was 105% (inactive).
In assay [1], `Cc1cc(C)c(N)c(C#Cc2cccc(F)c2)n1` (10 µM) came in with a morphology score of 0.221. The SARS-CoV-2 infection rate in assay [2] was 97.5% (inactive).
The matching figures for `CC(Cc1ccccc1)(NC(=O)CN)c1ccccc1` (stereo not drawn) [remacemide] (10 µM): -0.124 and 113% (inactive).
Compound `Cn1c(=O)cnn(CCCCN2CCN(c3ncccn3)CC2)c1=O` (10 µM) returned a morphology score in assay [1] of -0.0383. Moreover, in assay [2], the SARS-CoV-2 infection rate is 115% (inactive).
For `O=C(CCCCCCCC(=O)NCCO)NCCO` [adelmidrol] (10 µM) the same measures were -0.0406 and 105% (inactive).
`Cn1cc([S+](C)[O-])c(=O)c2ccc(F)cc21` (stereo not drawn) [flosequinan] (10 µM) came in with a morphology score in assay [1] of 0.195. Besides, the SARS-CoV-2 infection rate in assay [2] was 96.5% (inactive).
For `CCO[C@@H]1OC(=O)C[C@@H]1NC(=O)[C@@H]1CCCN1C(=O)[C@@H](NC(=O)c1ccc(N)c(Cl)c1)C(C)(C)C` (10 µM), the morphology score in assay [1] turned out to be 0.0386. Besides, the SARS-CoV-2 infection rate in assay [2] is 116% (inactive).
`Cc1cccc2c1CC[C@H](CN1CCC(c3c(Cl)cccc3Cl)CC1)C[C@@H]2O` (0.833333 µM): the morphology score in assay [1] amounted to 0.134. Besides, the SARS-CoV-2 infection rate in assay [2] is 98% (inactive).
The matching figures for `CC(NCCc1ccc(O)cc1)C(O)c1ccc(O)cc1` (stereo not drawn) [ritodrine] (10 µM): 0.154 and 96% (inactive).
For the compound `NCC[C@H](O)C(=O)N[C@@H]1C[C@H](N)[C@@H](O[C@H]2O[C@H](CN)[C@@H](O)[C@H](O)[C@H]2O)[C@H](O)[C@H]1O[C@H]1O[C@H](CO)[C@@H](O)[C@H](N)[C@H]1O` [amikacin] (10 µM), in assay [1], the morphology score was -0.122. Moreover, in assay [2], the SARS-CoV-2 infection rate is 91% (inactive).
The matching figures for `CO/N=C(\C(=O)N[C@@H]1C(=O)N2C(C(=O)OCOC(=O)C(C)(C)C)=C(/C=C\c3scnc3C)CS[C@H]12)c1csc(N)n1` [cefditoren-pivoxil] (10 µM): 0.149 and 99.5% (inactive).
For `CCOc1ccc2nc(S(N)(=O)=O)sc2c1` [ethoxzolamide] (10 µM), the morphology score in assay [1] came to 0.205. The SARS-CoV-2 infection rate in assay [2] is 97.5% (inactive).
For `C/C(O)=C(\C#N)C(=O)Nc1ccc(C(F)(F)F)cc1` [teriflunomide] (10 µM) the same measures were 0.0341 and 108% (inactive).
In turn, `C[N+]1(C)CCCC(OC(=O)C(O)(c2ccccc2)c2ccccc2)C1` (stereo not drawn) [mepenzolate] (10 µM) gave a morphology score in assay [1] of 0.047. In addition, the SARS-CoV-2 infection rate in assay [2] is 105% (inactive).
The matching figures for `NC(=O)c1cnc2[nH]ccc2c1N[C@@H]1[C@@H]2CC3C[C@H]1C[C@@](O)(C3)C2` (10 µM): 0.174 and 106% (inactive).
The matching figures for `COc1ccc2cc(CCC(C)=O)ccc2c1` [nabumetone] (10 µM): 0.0377 and 118% (inactive).
As to `CC(=O)Oc1ccccc1C(=O)Oc1cccc(CO[N+](=O)[O-])c1` (10 µM), the morphology score in assay [1] amounted to 0.178. The SARS-CoV-2 infection rate in assay [2] was 101% (inactive).
